The whole screen tested about 87,000 compounds, of which about 540 (0.62%) were called active. Where a call stands in place of a potency, no number is given. The rule behind the calls is not given here. Only a selection was taken, and actives are over-represented in it overall. Potency and affinity values are given separately.

These results are taken from PubChem BioAssay AID618 (Sanford-Burnham Center for Chemical Genomics, 2007).

The test can be described thus: inhibitors of MT1-MMP promoter transcription, cell-based, luciferase reporter, luminescence (AID 618).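 Note: actives suppress MT1-MMP promoter-driven transcription so potencies describe inhibitors.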 Conditions: MT1-MMP promoter luciferase reporter cells. For orientation: A reporter such as luciferase makes a cellular process visible.
On to `CCC(=O)Nc1ccc(NC(=O)c2cccc(OC)c2)nc1`, for which the compound was classed as inactive.

Consider `CN1Cc2cc(C(=O)c3cc(Cl)cc(CSc4ncccn4)c3O)cnc2NC1=O`, for which the result was active.

Turning to `Cc1noc(C)c1CSc1nc2ccccc2c(=O)n1-c1ccc(Cl)cc1`, the compound was classed as inactive.

In the case of `Cc1nc2ccccc2n1CC(=O)OCC(=O)Nc1ccc2c(c1)OCCO2`, the compound was called inactive.

`CCN=c1scc(C)n1/N=C/c1ccsc1`: the result was inactive.

Take `COC(=O)c1ccc(Cn2nc(C(F)(F)F)cc2C)cc1`: the compound was called inactive.

Regarding `Cc1oc(-c2nc3ccccc3n2C)cc1C(=O)c1ccccc1`, the result was active.

With `COC(=O)c1sc(S(=O)(=O)N2CCCCC2)c(C(=O)OC)c1C`, the compound was classed as inactive.

For `Cc1c(C(=O)N2CCN(S(C)(=O)=O)CC2)oc2ccccc12`, the call was inactive.

As to `O=C1/C(=C\Nc2ccc(OC(F)(F)F)cc2)CCN1c1ncccn1`, the result was inactive.

For `CC1(C)N(OCc2ccccc2)C(=O)C(=O)N(OCc2ccccc2)C1(C)C`, the compound was called inactive.

Take `COCCCNC(=O)c1cccc(C(=O)NCCCOC)c1`: the call was inactive.

`COc1cccc(C=Nc2cc(C)on2)c1O`: the call was inactive.

In the case of `FC(F)(F)c1cc(-c2ccco2)nc(-n2cnc3ccccc32)n1`, the outcome was inactive.

With `Cc1c(C(=O)NCc2ccoc2)oc2ccc3c(c12)C(=O)CC(C)(C)O3`, the compound was classed as inactive.

With `Oc1ccc(Nc2nc(-c3ccc(O)cc3)cs2)cc1`, the compound was classed as inactive.

Regarding `O=C(CCl)N(c1ccccc1)c1c[nH]c2ccccc12`, the compound was classed as active.

On to `CCOC(=O)CSc1nc(-c2ccccc2)cc(C(F)(F)F)n1`, for which the compound was called inactive.

Take `O=C(NC1CCCCC1)N(CCN1CCOCC1)Cc1cc2cc3c(cc2[nH]c1=O)OCCO3`: the result was inactive.

Consider `Cc1cc(C(=O)CSc2nnnn2-c2ccccc2)c(C)n1CC1CCCO1` (stereo unspecified), for which the call was inactive.

On to `COC(=O)CCS(=O)(=O)c1nc(-c2ccccc2)cc(C(F)(F)F)n1`, for which the call was inactive.

Take `COc1ccc(C(=O)C(CN2CCOCC2)c2ccccc2)cc1F` (stereo unspecified): the outcome was inactive.

`O=C(Nc1ccc(N2C(=O)C3C4C=CC(C4)C3C2=O)cc1)Nc1nncs1` (stereo unspecified): the compound was classed as inactive.

Consider `COc1ccc(-n2nnnc2SCC(=O)NCCc2ccc(OC)c(OC)c2)cc1`, for which the result was inactive.

For the compound `FC(F)C(F)(F)C(F)(F)C(F)(F)c1cc(-c2ccccc2)n[nH]1`, the outcome was inactive.

With `CCCCOc1ccccc1C1NC(=O)NC(C)=C1C(=O)OCCOCC` (stereo unspecified), the result was inactive.

As to `CCC(=O)NCC(c1cccs1)N1CCOCC1` (stereo unspecified), the outcome was inactive.

With `CCOC(=O)c1ccc(N=CC2=C(O)CC(c3ccco3)CC2=O)cc1` (stereo unspecified), the outcome was inactive.

Take `COCc1cc(C)nc2sc(C(=O)Nc3nccs3)c(N)c12`: the compound was called inactive.

Consider `Cc1ccc(S(=O)(=O)n2nc(-c3ccc(Cl)cc3)nc2NCc2ccco2)cc1`, for which the compound was classed as inactive.

As to `CCOC(=O)/C(=C\c1cccnc1)C(=O)c1cc(C(C)=O)c(Nc2ccccc2)s1`, the compound was called active.

With `O=C(C1CCCN(Cc2ccccc2Br)C1)N1CCCCC1` (stereo unspecified), the compound was called inactive.

Consider `COc1ccc(NC(=O)N2CCCC2C(=O)NCc2ccc(F)cc2)cc1` (stereo unspecified), for which the outcome was inactive.

For `Cc1cc(N2CCCCC2)n2ncc(-c3ccccc3)c2n1`, the result was inactive.

With `COc1cccc(-c2nc(-c3ccccn3)no2)c1OC`, the call was inactive.

`CC(C)(C)NC(=O)CC(c1ccccc1)c1ccccc1O` (stereo unspecified): the call was inactive.

As for `Cc1nc(SCC(N)=O)[nH]c(=O)c1Cc1ccc(OC(C)C)cc1`, the compound was classed as inactive.

On to `CCNS(=O)(=O)c1ccc(NC(=O)Cc2ccc(F)cc2)cc1`, for which the compound was called inactive.

`COC(=O)c1noc(-c2ccc(C)cc2)n1`: the compound was called inactive.

Regarding `COc1ccc(-c2c/c(=N\c3nc(-c4ccccc4)c(C)s3)c3ccccc3o2)cc1O`, the call was active.

As for `CCOC(=O)c1c(COC(=O)c2ccco2)nc2ccccc2[n+]1[O-]`, the outcome was inactive.

On to `CCc1c(C)nc2ncnn2c1N1CCCC(C(=O)Nc2ccc(NC(C)=O)cc2)C1` (stereo unspecified), for which the call was inactive.

Consider `CCN(C(=O)Cc1ccc(Br)cc1)C1CCCCC1`, for which the compound was classed as inactive.

For `CCCCOc1ccc(CN2CCCCC2)cc1`, the result was inactive.

Turning to `CCN1CCN(/C=N/c2nc3c(s2)CCCC3)CC1`, the result was active.

With `COc1oc(-c2ccc(Cl)cc2)nc1C(F)(F)F`, the call was inactive.

For the compound `COc1ccc(CC(C(=O)Nc2cc(C)ccc2C)/C(N)=N/O)cc1` (stereo unspecified), the outcome was inactive.

Turning to `COc1ccc(N=C2SCC(=O)N2c2ccc(OC)cc2)cc1`, the outcome was inactive.

In the case of `O=C(OCc1nnc(-c2ccc(Cl)cc2)o1)c1ccc(=O)n(Cc2ccccc2)n1`, the compound was classed as inactive.

Consider `CCCC1=Nc2cc(C(=O)NCCCOC(C)C)ccc2Sc2ccccc21`, for which the call was inactive.

Consider `CCOc1ccc(C2=Nn3c(nnc3-c3ccc(OC)cc3)SC2)cc1`, for which the outcome was inactive.

For the compound `O=C(Cn1nc(-c2ccc(Cl)cc2)c2ccccc2c1=O)NCC1CCCO1` (stereo unspecified), the compound was called inactive.

Regarding `Cc1nnc(SCC(=O)Nc2sc3c(c2C#N)CCCC3)[nH]c1=O`, the result was inactive.

In the case of `c1c2c(cc3sc(N4CCCCC4)nc13)OCO2`, the compound was classed as active.

In the case of `COCC(C)Nc1ncnc2c1cnn2-c1ccc(Cl)cc1` (stereo unspecified), the call was inactive.

As for `CN1/C(=C/C2CC(=O)N(c3cccc4ccccc34)C2=O)C(C)(C)c2ccccc21` (stereo unspecified), the result was inactive.

Consider `Nc1ccnc(C(F)(F)F)c1C(=O)c1ccccc1`, for which the result was inactive.

With `COc1ccccc1N1CCN(C(=O)C2c3ccccc3Oc3ccccc32)CC1`, the result was active.

Turning to `COCCn1c(CNc2ccc(F)cc2)nnc1SCC(=O)Nc1ccc(OC)cc1OC`, the compound was classed as inactive.

For `COc1ccc(NC(=O)C2C(=O)N(C)C3(C)CC2c2ccccc2O3)cc1` (stereo unspecified), the compound was called inactive.

As for `O=c1c2ccccc2nc2n1CCC2`, the outcome was inactive.

Regarding `Cc1ccc(NC(=O)c2noc3c2CCCCC3)cc1C`, the call was inactive.

For the compound `O=C(N1CCOCC1)n1nnc2ccccc21`, the compound was called inactive.

On to `CCOC(=O)C1=C(C)NC(=O)NC1c1ccccc1Cl` (stereo unspecified), for which the result was inactive.

Take `CCOC(=O)c1[nH]c(C)c(C(=O)Nc2ccccc2F)c1C`: the call was inactive.

With `COc1ccccc1N1CCN(c2nc(C)nc3c2oc2ccccc23)CC1`, the compound was called active.

`CCOc1ccc(-c2cc(CCCC(=O)NCCc3ccccc3)no2)cc1`: the compound was called inactive.

On to `Cc1ccc(NC(=O)Cc2cn3ccsc3n2)nc1`, for which the call was inactive.

`O=C1CC(c2c[nH]c3ccccc23)C(=O)N1` (stereo unspecified): the call was inactive.

In the case of `O=C(CSc1ccccc1)Nc1ccncc1`, the call was inactive.

As to `Cc1ccc(-c2nc3ccccn3c2NC(=O)c2ccco2)cc1`, the outcome was inactive.

`O=c1c2ccccc2cnn1-c1nc2ccccc2s1`: the outcome was active.

`Cc1cccc(-n2ncc(C#N)c2N)c1`: the result was inactive.

In the case of `CCc1ccc2c(c1)C(C)=CC(C)(C)N2`, the compound was classed as inactive.

Regarding `O=C(Nc1ccccc1C(=O)N1CCN(c2ccccc2)CC1)c1ccco1`, the compound was classed as inactive.

For the compound `c1ccc(-c2ccc(-c3nc(-c4cccnc4)no3)cc2)cc1`, the outcome was inactive.

On to `Cc1ccc(C2CC(c3ccco3)n3nc(N)nc3N2)cc1` (stereo unspecified), for which the result was inactive.

Take `O=C(c1ccccc1-c1ccccc1)N1CCCC1`: the outcome was inactive.

Consider `CSc1cc(-c2ccc(Cl)cc2)n(Cc2ccccc2)c(=O)c1C#N`, for which the call was inactive.

Take `CN(C(=O)c1ccco1)c1nnc(C23CC4CC(CC(C4)C2)C3)s1`: the compound was classed as inactive.

With `CCOC(=O)CSC1=C(C#N)C(c2ccccc2OC)CC(=O)N1` (stereo unspecified), the compound was called inactive.

Regarding `Cc1c(C(=O)OCCOC(C)C)[nH]c2c1C(=O)CC(c1ccco1)C2` (stereo unspecified), the result was active.

For `Cc1cc(C(=O)COC(=O)C2COc3ccccc3O2)c(C)n1CC1CCCO1` (stereo unspecified), the call was inactive.

Consider `CCSC1=C(C#N)C2(CCCCC2)C(C#N)C(=O)N1` (stereo unspecified), for which the compound was classed as inactive.

With `COc1cccc(NC(=O)CSc2nnc(-c3ccoc3C)n2CC2CCCO2)c1` (stereo unspecified), the compound was classed as inactive.

With `O=C(Nc1nc2ccccc2[nH]1)C1CCCO1` (stereo unspecified), the compound was called inactive.

`C/C=C/COC(=O)c1[nH]c2c(c1C)C(=O)CC(c1ccc(N(C)C)cc1)C2` (stereo unspecified): the result was inactive.

`Nc1nc(Nc2ccccc2)nc2ccccc12`: the compound was classed as active.

As for `COc1ccccc1NC(=O)CSc1nnnn1-c1ccc(C)cc1`, the result was inactive.

For `Cc1cnc(C(=O)Nc2ccc(N3CCOCC3)cc2)cn1`, the call was inactive.

As for `Cc1ccc(-c2nnc(SCC(=O)N3CCCC3)o2)cc1C`, the result was inactive.

Take `CC1=C(C)/C(=N\OS(=O)(=O)c2ccccc2)C=CC1=O`: the result was inactive.

For `COc1cc(C2CC(=O)c3c([nH]c(C(=O)OCCOC(C)C)c3C)C2)cc(OC)c1OC` (stereo unspecified), the compound was called inactive.

On to `O=C(C1CCCN(S(=O)(=O)c2cnc[nH]2)C1)N1CC(=O)N(CCc2ccccc2)C(=O)C1` (stereo unspecified), for which the compound was called inactive.

As for `CCc1ccc(NC(=O)C(=O)NCCN2CCN(C(=O)c3ccco3)CC2)cc1`, the compound was classed as inactive.

In the case of `Cn1c(-c2ccc(F)cc2)cnc1SCC(=O)N1CCCCC1`, the compound was called inactive.

As to `CC(C)OCCCNc1ncnc2c1cnn2-c1ccccc1`, the compound was classed as active.

Take `c1ccc(-c2nc3ccccc3o2)nc1`: the call was inactive.

Take `O=C(COc1ccc(Cl)cc1Cl)Nc1ccccn1`: the outcome was active.

With `CCCOc1ccc(-c2nnc(-c3ccco3)o2)cc1`, the outcome was inactive.

`CC1=C(C)C(=O)N(c2ccc(C(=O)O)cc2)C1=O`: the compound was classed as inactive.

On to `c1ccc(Cn2nnc3c(N4CCOCC4)ncnc32)cc1`, for which the compound was classed as inactive.

`COc1ccc(-c2nnc3ccc(SCC(=O)N4CCCC4)nn23)cc1`: the compound was classed as inactive.

Turning to `O=c1c(Cl)c(NCCCO)cnn1-c1nc2ccccc2[nH]1`, the compound was called inactive.

Turning to `COc1ccc(NC(=O)c2cc(=O)c3ccccc3o2)cn1`, the compound was called inactive.

`C#CC[N+]1(CC#Cc2ccccc2)CCOCC1`: the compound was called inactive.

For the compound `O=C(NCCN1CCOCC1)c1ccc(F)cc1`, the compound was classed as inactive.

As for `c1ccc(-c2ccccn2)nc1`, the compound was classed as inactive.

With `CC(=O)NC(c1ccco1)c1ccc2cccnc2c1O` (stereo unspecified), the outcome was inactive.

For the compound `COc1ccc(OCCSc2nnc3sc4ccccc4n23)cc1`, the call was inactive.

`Cc1cc(Nc2ccccc2N2CCOCC2)n2ncnc2n1`: the call was inactive.

As for `CC(=O)Nc1cc(-c2ccc(Cl)cc2)nn1-c1ccccc1`, the call was inactive.

In the case of `O=C1N(Cc2ccccc2F)c2ccccc2C12OCCCO2`, the outcome was inactive.

With `CN(C)CCCNC(=O)c1ccc(-c2ccccc2)cc1`, the compound was classed as inactive.

As for `CCN(CC)c1ccc2cc(C(C)=O)c(=O)oc2c1`, the call was inactive.

Consider `CCOC(=O)CNC(=O)c1cc(-c2ccc3c(c2)OCCO3)oc1C`, for which the call was inactive.
